Assay results: PubChem BioAssay (NCATS)
Results filed as inconclusive are left out. The source holds several records for some structures; these can differ, active in one and inactive in another. Active and inactive are the calls of the source. Unless noted, calls follow the shape of the dose curve; as a rule, active = well fitted inhibition curve with a large enough effect; inconclusive = small, poorly fitted or top-dose-only effect; inactive = no such curve, though single readings can be large or run the other way.

Test system: not listed separately
Assay: qHTS Assay for Identification of Small Molecule Antagonists for NFkB Signaling Pathway (AID 895; active = well fitted inhibition curve with a large enough effect in the signal ratio, with a control signal flat, not every such curve was filed as active; the % refers to the signal ratio)
Details: NFkB beta-lactamase reporter cells, FRET ratio 460/530; series mostly up to 38.3 µM; activity change, negative = inhibition: at the top concentration
How it was run: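 ME-180 NFkB-bla cells (beta-lactamase under NFkB response element), plated overnight, treated with compound then 10 pM TNF alpha (about EC50) for 5 hrs at 37 C. LiveBLAzer FRET read at 460/530 nm emission, 405 nm excitation.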
% is scaled to controls: 0 for no effect and ±100 for the full control effect; potency is read from the fitted curve at half-maximal effect.

Row | Structure (SMILES) | activity change, negative = inhibition | Potency
1 | N[C@@H]1C[C@H]1c1ccccc1 | 22.9% (inactive) | 
2 | CN1C[C@H](CNC(=O)OCc2ccccc2)C[C@@H]2c3cccc4c3c(cn4C)C[C@H]21 | 17.5% (inactive) | 
3 | Cc1ccc(S(=O)(=O)N[C@@H](CCCCN)C(=O)CCl)cc1 |  | 11.2 µM (active)
4 | O=c1c(O)c(-c2ccc(O)c(O)c2)oc2cc(O)cc(O)c12 |  | 5.62 µM (active)
5 | CCCN1CCC[C@@H]2Cc3nc(N)ncc3C[C@H]21 | -7.89% (inactive) | 

Molecular target: Cytochrome P450 2C19 (Homo sapiens) (UniProt P33261)
Assay: qHTS Assay for Inhibitors and Substrates of Cytochrome P450 2C19 (AID 899); also: nearly all actives have a fitted effect of over 60% in size
Details: recombinant CYP2C19, luciferin-H EGE luminescence; series mostly up to 57.1 µM; activity, negative = inhibition: at the top concentration
How it was run: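 Signal comes from luciferase acting on luciferin released by CYP2C19-mediated hydroxylation of Luciferin-H EGE, 10uM (KM). Assay mix: 5nM enzyme, 50mM KPO4; 60 min at 37C with NADPH regeneration. Data normalized against 57uM ketoconazole.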

Cytochrome P450 2C19 (Homo sapiens), sequence (P33261 whole entry, looked up): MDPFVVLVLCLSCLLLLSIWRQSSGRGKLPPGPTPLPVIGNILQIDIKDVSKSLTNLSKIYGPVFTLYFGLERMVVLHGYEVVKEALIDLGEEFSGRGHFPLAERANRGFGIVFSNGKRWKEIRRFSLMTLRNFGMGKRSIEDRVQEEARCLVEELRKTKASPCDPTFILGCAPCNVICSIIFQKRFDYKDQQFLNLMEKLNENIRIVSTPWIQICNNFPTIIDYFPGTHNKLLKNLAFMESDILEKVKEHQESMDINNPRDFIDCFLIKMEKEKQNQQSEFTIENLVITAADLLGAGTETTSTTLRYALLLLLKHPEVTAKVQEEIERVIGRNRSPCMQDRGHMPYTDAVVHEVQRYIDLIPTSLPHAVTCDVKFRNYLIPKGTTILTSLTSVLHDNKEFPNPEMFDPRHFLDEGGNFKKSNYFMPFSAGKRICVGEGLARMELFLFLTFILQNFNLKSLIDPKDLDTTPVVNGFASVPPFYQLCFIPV

Row | Structure (SMILES) | activity, negative = inhibition | Potency
6 | CCCN(CCC)CCc1cccc2c1CC(=O)N2 | 99.3% (inactive) | 
7 | CCOC(=O)c1ncn2c1CN(C)C(=O)c1cc(F)ccc1-2 |  | 1.58 µM (active)
8 | c1ccc(C2CC2)c(OCC2=NCCN2)c1 | 46.8% (inactive) | 
9 | O=[N+]([O-])c1cc([As](=O)(O)O)ccc1O | 55% [at 25.6 µM] (inactive) | 
10 | C=C(C)[C@H]1Cc2c(ccc3c2O[C@@H]2COc4cc(OC)c(OC)cc4[C@@H]2C3=O)O1 |  | 1 µM (active)
11 | CC(C)C(=O)Nc1ccc([N+](=O)[O-])c(C(F)(F)F)c1 | -43.7% (inactive) | 
12 | COc1ccc(Cc2nccc3cc(OC)c(OC)cc23)cc1OC |  | 5.01 µM (active)
